Activity calls are given as the source filed them. Rule for the calls: active = hit-call score of the fitted dose curve at least 0.9, where 1 is the maximum; inactive = score below 0.9.
target: SLC6A2 (gene 6530) (UniProt P23975); assay: ERF_FR_TR_hSLC6A2: Eurofins (ERF) Radioligand Transport Binding LeadHunter Assay for human Norepinephrine NET Antagonism, conducted at France lab site
Experimental: ERF_FR_TR_hSLC6A2 is a biochemical, single-readout assay that uses extracted gene-proteins in a cell-free assay. Measurements were taken 2 hour after chemical dosing in a 96-well plate. See NET Human Norepinephrine Transporter Binding (Antagonist Radioligand) Assay, Cerep.ERF_FR_TR_hSLC6A2 is an assay component calculated from the ERF_FR_TR_hSLC6A2 assay. It is designed to measure radioligand binding using a type of binding reporter as detected by scintillation counting with radiometry technology.Data from the assay component ERF_FR_TR_hSLC6A2 was analyzed at the assay endpoint, ERF_FR_TR_hSLC6A2, in the positive analysis fitting direction relative to DMSO as the negative control and baseline of activity. Using a type of binding reporter, loss-of-signal activity can be used to understand changes in enzymatic activity as they relate to gene SLC6A2. To generalize the intended target to other relatable targets, this assay endpoint is annotated to the transporter intended target family, where the subfamily is SLC6 / Monoamine.
Human cells are incubated for 120 minutes at 4C with [3H]nisoxetine (1 nM) ligand and protriptyline as control inhibitor. Test Sample Requirements: Minimum for 1) Screen: 60 ul of 10 mM stock -OR- 1 mg (pre-weighed) for 10 uM final testing. 2) Dose Response: 90 ul of 10 mM stock -OR- 1 mg (pre-weighed) for a top concentration at 10 uM.

Chain of SLC6A2 (gene 6530) (P23975 whole entry, looked up): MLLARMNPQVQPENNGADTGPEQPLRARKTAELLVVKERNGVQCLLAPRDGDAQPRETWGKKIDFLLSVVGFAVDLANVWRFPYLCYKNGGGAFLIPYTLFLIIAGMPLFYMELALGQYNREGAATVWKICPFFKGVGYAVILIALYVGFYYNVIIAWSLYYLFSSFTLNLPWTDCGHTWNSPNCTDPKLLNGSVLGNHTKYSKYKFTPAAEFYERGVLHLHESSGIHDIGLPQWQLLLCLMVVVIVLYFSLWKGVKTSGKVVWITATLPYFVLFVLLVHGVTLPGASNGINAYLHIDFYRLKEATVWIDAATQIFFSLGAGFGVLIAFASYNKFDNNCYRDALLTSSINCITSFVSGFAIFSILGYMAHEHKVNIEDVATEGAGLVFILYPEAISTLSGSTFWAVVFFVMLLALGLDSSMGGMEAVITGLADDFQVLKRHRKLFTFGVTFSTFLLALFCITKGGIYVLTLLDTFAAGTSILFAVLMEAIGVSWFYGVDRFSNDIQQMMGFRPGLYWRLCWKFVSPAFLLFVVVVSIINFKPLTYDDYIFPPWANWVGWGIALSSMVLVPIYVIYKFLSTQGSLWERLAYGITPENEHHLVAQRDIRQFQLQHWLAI

With `COc1cc(/C=C/C(=O)CC(=O)/C=C/c2ccc(O)c(OC)c2)ccc1O` as the molecule, how does the AC50 read?
The AC50 was 2630 nM (active).

How did the outcome turn out when `CCCCC[C@H](O)CC(=O)CCc1ccc(O)c(OC)c1` was run?
Its outcome is “inactive”.

How did the outcome turn out when `COc1cc(CCC(=O)CC(=O)CCc2ccc(O)c(OC)c2)ccc1O` was run?
The outcome was “inactive”.

Which AC50 does the source give for `O=C(/C=C/c1ccc(O)cc1)CC(=O)/C=C/c1ccc(O)cc1` here?
The AC50 was 2120 nM (active).

Source: PubChem BioAssay AID2284201 (EPA ToxCast)
